From article PMC12136788
Residue numbers refer to the chain shown, from its start. The full ranking holds about 5,800 sequences; the median of “enrichment r” is about 0.54, and the highest 2% start at about 16. Many of the other results were omitted from the sample, so the highest values are more common in it than they were.

B1: chr12:39618871:39619093:-|CDS|ENSG00000173208|unk|total|mutant (ssRNA)
RNA: GGGAGUUCUACAGUCCGACGAUCUAUUAUGAUGUUCUCCCAAUCUGUGGCUCACUUGUAUUCCAAUCUGACCAAACCUAUUUCCGAUGUAAUGCUGACCUCCUAUACACUCAUUCAAACUGCUACAUCCAGAGGAGCAAGCCCCAACAGAGGAUUGAGCAUCA
B2: chr8:17753977:17754079:-|CDS|ENSG00000129422|unk|FALSE|bound_elsewhere (ssRNA)
RNA: GGGAGUUCUACAGUCCGACGAUCAAAAAAGCAGAAAUUCUAAUUAACAAGACACAUAAGCAGCAGUUUAAUAAACUCAUUACUAGCCAGGCUGUGCAUGUUACAACUCAUUCUAAAAAUGCUUCACACAGGGUUCCAAGAACACAACAGAGGAUUGAGCAUCA
B3: chr1:152032676:152032810:-|CDS|ENSG00000163191|unk|FALSE|unique (ssRNA)
RNA: GGGAGUUCUACAGUCCGACGAUCGGACCCUGGUGUCCUUGACCGCAUGAUGAAGAAACUGGACACCAACAGUGAUGGUCAGCUAGAUUUCUCAGAAUUUCUUAAUCUGAUUGGUGGCCUAGCUAUGGCUUGCCAUGACUCCUUCAACAGAGGAUUGAGCAUCA
B4: chr2:27041412:27041530:+|3pUTR|ENSG00000119777|msi1_unk|total|mutant (ssRNA)
RNA: GGGAGUUCUACAGUCCGACGAUCACUUCAAAAUGCCCAGCCUGCCCCAAAUGCCUCUAAGCCCCUCCCUGUCCCCUCCCUUGCCGUCCUACUUCUUCCAACUUUCCAUUCCCCAUCAUGCUGGGGGUCUUGGUCACAAGGCUCCAACAGAGGAUUGAGCAUCA
B5: chr11:49981574:49982501:-|CDS|ENSG00000221954|control|control|control (ssRNA)
RNA: GGGAGUUCUACAGUCCGACGAUCGAACAAUAGCUUGGAGGGGAGGUGUAAAGCCCUCUCCACCUGUAUUUCUCACAUCAUAGUAGUUGUCUUAUUCUUUGUGCCCUGUAUAUUUGUGUAUCUGCGCUCAGUGACCACUCUGCCCAACAGAGGAUUGAGCAUCA
B6: chr15:83017406:83017507:-|3pUTR|ENSG00000064726|msi1|total|mutant (ssRNA)
RNA: GGGAGUUCUACAGUCCGACGAUCGGCCUAAUAAAAUGCCCAAGAAAAUAUUCAGUGCAUUUACCGAGAAGGAUAUUUUGCCGCCGUACCGUAAUGUGUUAUGCCGUACAGUUUUAAAGCUAUAAAUGGAAUUUUGUGUAAAUUCAACAGAGGAUUGAGCAUCA
B7: ENSG00000070961:be:win_4501|3pUTR|ENSG00000070961|bound_else_gene|NA|bound_elsewhere_windowed (ssRNA)
RNA: GGGAGUUCUACAGUCCGACGAUCCCUUUUGUUCAGAAUUUAGUAGAUUGUUUAAUGCAGGACAUCAACUACAUAAUGAAAGAUGCUUGAAAUGCUUUUGUUAUUUCAGGCAAAUCAAAUUAAAUCAGACUAUCAAACUACAAGCAACAGAGGAUUGAGCAUCA
B8: chr10:11920118:11920232:-|3pUTR|ENSG00000151461|unk|total|mutant (ssRNA)
RNA: GGGAGUUCUACAGUCCGACGAUCGCCGUAUAUUCCGUCGGAGAGCACAUCUGUAUGCGACAACUUGAUUACAUCUUUUUUUCCCGCUAUUUUGCAUUUUUUCUUUUACCAUGUUUCAGUUUCUGCAUGCCGAUUUAAAUAAAACAACAGAGGAUUGAGCAUCA
B9: chr11:35231809:35232301:+|3pUTR|ENSG00000026508|msi1|FALSE|unique (ssRNA)
RNA: GGGAGUUCUACAGUCCGACGAUCACAACACCAAGAAUUGAUUUUGUAGCCAACAUUCAUUCAAUACUGUUAUAUCAGAGGAGUAGGAGAGAGGAAACAUUUGACUUAUCUGGAAAAGCAAAAUGUACUUAAGAAUAAGAAUAACAACAGAGGAUUGAGCAUCA
B10: chr15:83017406:83017507:-|3pUTR|ENSG00000064726|msi1|FALSE|unique (ssRNA)
RNA: B6 RNA with C63U, C64A, C80U, C81A, C83U, C84A, C88U, C89A, C103U, C104A
B11: chr12:39553730:39553837:-|3pUTR|ENSG00000173208|unk|FALSE|unique (ssRNA)
RNA: GGGAGUUCUACAGUCCGACGAUCGAAGUAUGUUAAGCUAAGCACAGAGAAAAAAAGGCAGCAAGACAUGUUUUAUAAGAUUUUAGCAUUAAGGAAGUAUAUGAUCUGACUUUUCAGAAGAAAAUAAACAAAUGCAUUAUGUAACAACAGAGGAUUGAGCAUCA
B12: chr15:34980028:34980129:-|3pUTR|ENSG00000198146|msi1|FALSE|unique (ssRNA)
RNA: GGGAGUUCUACAGUCCGACGAUCGGUUCUGUUAUUUAAGCCUGUUCUAAGUUUGAUCAAAUGGCAAUGACUAGGUCUAGUUUUAGUUUUUAUUUUUGCAGGAGUCUAUUGCUAAAGAAUUUUAUUUUGAUGCUUGUUAAAUUUCAACAGAGGAUUGAGCAUCA
B13: chr10:11920118:11920232:-|3pUTR|ENSG00000151461|unk|FALSE|unique (ssRNA)
RNA: B8 RNA with C25U, C26A, C34U, C35A, C83U, C84A, C129U, C130A
B14: chr15:34980028:34980129:-|3pUTR|ENSG00000198146|msi1|total|mutant (ssRNA)
RNA: B12 RNA with U71C, A72C, U77C, A78C, U83C, A84C
B15: chr7:157269180:157269282:+|3pUTR|ENSG00000009335|unk|FALSE|unique (ssRNA)
RNA: GGGAGUUCUACAGUCCGACGAUCAUUUUAGGUUGUUUUAUGUUGAAUGUUCUAUAUCUUAUUAGUUAAUUUGUAUAUUUUAUUAGUAUUUUGGAAAUAGCAUAUCUGAGACUGAAGAGAAAUUGACAAUUCACUUAUUUGUGGCAACAGAGGAUUGAGCAUCA
B16: ENSG00000114744:stop:overlap|stop_codon|ENSG00000114744|stop_codon|NA|stop_codon (ssRNA)
RNA: GGGAGUUCUACAGUCCGACGAUCAACAAGCAUUGGAAGAGAUGAAGACAAAUCACUGUAGGAGAGUUGUUCGCAACAUCAAGUAGUACCAGUUUUAAGGUUUUAAUUCAUUUGAAUCACUUAUGAAUUGAUGAUAUACAGCAACAACAGAGGAUUGAGCAUCA
B17: ENSG00000070961:be:win_5801|3pUTR|ENSG00000070961|bound_else_gene|NA|bound_elsewhere_windowed (ssRNA)
RNA: GGGAGUUCUACAGUCCGACGAUCGAAAAGGGAAAUGUUUUCAGUUUUCUUUUUUAUUUUGGUUAUGCUUAAAUAUGAAUGUAAUUACCAAAAGAUUUAGAAGUGCAUGUGCUUUGGAGGAUUUGUAUUGAGCUUUUACAGUAUCAACAGAGGAUUGAGCAUCA

target: MSI1 full-length (mouse, UniProt Q61474 1-362); test: nsRBNS (natural sequence RNA bind-n-seq); RBNS binding buffer (assumed for nsRBNS): 25 mM Tris pH 7.5, 150 mM KCl, 3 mM MgCl2, 0.01% Triton X-100, 500 ug/ml BSA, 20 U/ml SUPERase-In, 4 C; UNK is unkempt and MSI1 is Musashi-1; names of the RNAs are library labels; protein concentration not given here; high values mean tight binding
Sequence (Q61474 whole entry): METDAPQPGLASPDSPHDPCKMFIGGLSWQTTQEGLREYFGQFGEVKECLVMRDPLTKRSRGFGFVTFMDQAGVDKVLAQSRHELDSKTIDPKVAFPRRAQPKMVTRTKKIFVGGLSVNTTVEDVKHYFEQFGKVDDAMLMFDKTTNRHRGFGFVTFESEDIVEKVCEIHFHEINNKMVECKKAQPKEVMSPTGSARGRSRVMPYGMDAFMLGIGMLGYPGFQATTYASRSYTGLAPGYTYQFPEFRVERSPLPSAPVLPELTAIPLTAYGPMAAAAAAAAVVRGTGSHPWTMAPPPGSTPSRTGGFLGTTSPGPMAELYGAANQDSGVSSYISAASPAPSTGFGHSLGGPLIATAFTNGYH

Row | Binder | binding signal [enrichment R]
1 | B1 | 0.621
2 | B2 | 2.45
3 | B3 | 0.264
4 | B4 | 0.832
5 | B5 | 2.83
6 | B6 | 0.489
7 | B7 | 0.644
8 | B8 | 0.709
9 | B9 | 0.807
10 | B10 | 44.9
11 | B11 | 2.43
12 | B12 | 77.2
13 | B13 | 23.3
14 | B14 | 0.774
15 | B15 | 12.7
16 | B16 | 16.3
17 | B17 | 1.05
